This is a sample that favours compounds with a hit; in the whole collection about 4.8% have one here.
SMARCA2 act: SMARCA2 function activation, primary screen; activation, % at 9.1 µM; MG213 cells, MMTV-luciferase reporter, dexamethasone, overnight; AID 652017; actives 1% (n = 370,000); in the data active means activation above about 7.8%
hgDAF-12 ag: agonists of H. glycines DAF-12 nuclear receptor; actives 1.8% (n = 370,000); activation, % at 6.8 µM; HEK293 GAL4-hgDAF12 UAS-luciferase reporter, agonist luminescence; normalized to butyrate control; AID 687014;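 active means activation above a cutoff set at the mean of all screened compounds plus 3 SD, cut at about 10% in these data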
DAX1 inh-1: inhibits human nuclear receptor DAX1; HEK293 Gal4-DAX1 luciferase reporter, luminescence; AID 504766; inhibition, % at 6.75 µM; actives 0.99% (n = 340,000); P51843;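 active means inhibition above the mean over all tested compounds plus 3 SD, cut at about 4.2% in these data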;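 further: inhibition shows as a rise in luminescence from relieved DAX1 repression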
Target sequence (P51843 207-470 limits assumed): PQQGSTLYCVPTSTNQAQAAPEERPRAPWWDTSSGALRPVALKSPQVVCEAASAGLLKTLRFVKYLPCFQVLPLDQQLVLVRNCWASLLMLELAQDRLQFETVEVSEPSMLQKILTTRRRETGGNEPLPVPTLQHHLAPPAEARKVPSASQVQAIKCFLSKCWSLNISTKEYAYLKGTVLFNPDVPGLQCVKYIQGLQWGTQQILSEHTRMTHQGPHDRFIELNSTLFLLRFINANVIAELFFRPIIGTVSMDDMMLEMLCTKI
ssDAF12 agonist: S. stercoralis DAF-12 activation, primary screen; HEK293 ssDAF-12/GRIP1 lit1-tk-luc reporter, luminescence; % of 3 µM dafachronic acid response; activation, % at 6.8 µM; actives 1% (n = 370,000);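 active means activation above the mean over all tested compounds plus 3 SD, cut at about 0.9% in these data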
DAX1 inh-2: inhibitors of DAX1 repression of SF-1 activated StAR promoter. HEK293T StAR-luciferase reporter, SF-1/DAX-1 repression relief. inhibition, % at 6.8 µM. actives 1.1% (n = 370,000). AID 652010;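 active means inhibition above the mean over all tested compounds plus 3 SD, cut at about 3.6% in these data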;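 further: higher inhibition means more luminescence from relief of DAX-1 repression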
hcDAF12 agonist: activates DAF-12 receptor from parasite H. contortus; HEK293 hcDAF-12 lit1-tk-luc reporter, luminescence; 0% DMSO, 100% Δ7-dafachronic acid; activation, % at 6.8 µM; actives 1.4% (n = 370,000); AID 652067;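 active means activation above the mean of all tested compounds plus 3 SD, cut at about 5.5% in these data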
Numbers stand for hits; – = inactive; · = not tested or not shown.

SMILES	SMARCA2 act	hgDAF-12 ag	DAX1 inh-1	ssDAF12 agonist	DAX1 inh-2	hcDAF12 agonist
COc1cccc(N=C2SC(CC(=O)Nc3ccccc3)C(=O)N2Cc2ccccn2)c1 (centres undefined)	–	–	–	–	–	–
Cc1n[nH]c(C)c1S(=O)(=O)N1CCCC(C(=O)N2CCc3ccccc32)C1 (centres undefined)	–	–	–	1.9	–	–
O=C1COc2ccc(C(=O)COC(=O)c3ccc4ccccc4n3)cc2N1	–	–	–	0.9	–	–
O=C1CCCCC1Nc1ccc([N+](=O)[O-])cc1 (centres undefined)	–	–	–	–	–	–
NCCOc1cnn(-c2ccccc2Cl)c(=O)c1Cl	–	–	–	1.0	–	–
Cc1ccc(C2=N/C(=C/N3CCOCC3)C(=O)O2)cc1	–	–	–	–	–	–
CC(C)c1nnc(SCC(=O)NCCC2=CCCCC2)n1N	–	–	–	–	–	–
C[C@@H](NC(=O)[C@@H]1Cc2ccccc2CN1)C(=O)Nc1ccc2c(c1)OCO2	–	–	5.2	–	–	–
CCc1ccc2nc(NC(=O)c3ccc(N4C(=O)CCC4=O)cc3)sc2c1	–	–	4.4	–	–	–
Clc1cccc(NCc2ccccc2)n1	–	–	4.9	–	–	–
COc1cccc(C(=O)NN/C(C)=C/C(=O)C(F)(F)C(F)(F)C(F)(F)F)c1	9.5	–	–	–	–	–
O=C(NC1CC1)c1ccc2c(Cl)c3c(nc2c1)CCCC3	–	10.8	–	–	–	–
Cc1ccc(C(=O)Nc2cccc(C(=O)N/N=C/c3ccc(O)cc3)c2)cc1	–	–	–	–	–	5.9
O=C(Nc1ccc(N2CCOCC2)cc1)c1ccc(Br)o1	–	12	–	–	–	–
OCCCCc1nccc2c1[nH]c1ccccc12	–	–	–	–	–	–
C=CCNC(=O)c1ccc(CSc2nc3ccccc3s2)cc1	–	–	–	–	–	5.7
CN1CN=C(NS(=O)(=O)c2ccc([N+](=O)[O-])cc2)NC1	–	–	–	–	–	–
Nc1ccc(-c2nc3ccc(N)cc3o2)cc1	–	11.5	–	–	–	–
CCN(CC)S(=O)(=O)c1ccc(Cc2ncc(C(F)(F)F)cc2Cl)s1	–	–	–	–	–	–
Nn1c(SCc2c(F)cccc2F)nnc1-c1ccccn1	–	–	24	–	–	–
N#CCc1ccc(NC(=O)Cn2c(=O)oc3ccccc32)cc1	–	–	–	–	–	–
COc1ccc(-c2nnc(SCc3ccccc3F)o2)cc1	–	11.8	–	–	4.4	6.4
COc1ccc(NC(=O)O/N=C/c2c(C)nn(C(C)(C)C)c2C)cc1	–	–	6.3	–	–	–
Cc1cc(NC(=O)C(C)SCC(=O)OCC(=O)N(C)c2ccccc2)no1 (centres undefined)	–	–	4.6	–	–	–
CCCc1[nH][nH]c(=O)c1C(c1cccc(Cl)c1)C(C#N)C#N (centres undefined)	–	–	4.5	–	–	–
SMILES	SMARCA2 act	hgDAF-12 ag	DAX1 inh-1	ssDAF12 agonist	DAX1 inh-2	hcDAF12 agonist
c1ccc(C2Nc3ccccc3-c3nc4ccccc4n32)cc1 (centres undefined)	–	11	–	–	–	–
COc1ccc(Nc2cc(C)c3c(O)cccc3n2)cc1	–	12	–	–	–	–
Cc1ccc(C(=O)CSc2nc3ccc(C(=O)NCCN4CCCCC4)cc3c(=O)[nH]2)cc1	–	–	–	–	–	5.6
CCCCC(=O)Nc1nc2ccc(C(=O)OC)cc2s1	–	10.9	–	–	–	–
COc1ccccc1CNC(=O)c1ccccc1SCC(=O)NCc1ccco1	–	–	–	–	–	–
O=c1[nH]nc(Cc2ccc3ccccc3n2)c2ccccc12	–	–	–	1.0	–	6.5
CC(=O)Nc1sc2c(c1C#N)CCCCC2	–	–	–	–	–	–
CCOc1ccc(OCc2ccc(C(=O)N/N=C(\C)c3ccccn3)cc2)cc1	–	–	–	–	–	–
COc1cccc(NC(=O)Nc2ccc(CC(=O)O)cc2)c1	–	–	–	–	–	–
Cc1sc(NC(=O)C2CCCC2)c(C#N)c1C	–	–	–	–	–	–
COc1nc(-c2ccc(Cl)cc2)ccc1-c1noc(-c2ccco2)n1	–	–	–	–	–	–
CC(=O)Nc1cc(C(=O)NCc2ccco2)ccc1Sc1ccc(C)cc1	–	–	–	–	–	–
COc1ccc(Cn2c(SCc3ccc(C)cc3)nc3cc(OC)c(OC)cc3c2=N)cc1Cl	9.2	–	–	–	–	–
COC(=O)C[C@@H]1C[C@H]2c3cc(NC(=O)CC4CC4)ccc3O[C@H]2[C@@H](CO)O1	–	–	–	–	–	–
Nc1nc(Cl)c(C=O)c(N2CCCCC2)n1	–	–	–	–	–	–
CN(c1cccnc1)c1ccc(NC(=O)Cc2c[nH]c3ccccc23)cc1Br	–	–	·	1.5	–	6.5
COc1ccc(NC(=O)CSC2=NCCN2)cc1	–	–	–	–	–	–
CC(=O)Nc1ccc(NC(=O)c2ccc(-c3ccccc3Cl)o2)cc1	–	–	–	–	–	–
CCN(CC)CC(=O)Nc1ccc(-c2nc3cc(NC(=O)CN(CC)CC)ccc3o2)cc1	–	–	–	1.0	–	–
CCOC(=O)C1CCN(C(=O)CCc2nnc3ccc(NCCCN4CCCC4=O)nn23)CC1	–	–	–	–	–	–
COc1ccc(NC(=O)C/C(C)=N/NC(=O)c2cccs2)c([N+](=O)[O-])c1	–	11	–	–	–	–
O=C(/C=C(\Nc1ccc(F)cc1)c1ccccc1)c1ccccc1	–	11	·	–	–	–
Cc1ccc(NC(=O)C2CCCN(C(=O)c3ccc(Cl)cc3)C2)c(C)c1 (centres undefined)	–	–	–	–	–	–
Cc1ccc(NC(=O)CCNS(=O)(=O)c2ccc3c(c2)oc(=O)n3C)cc1	–	–	–	–	–	–
CC(Sc1ncccn1)C(=O)N1CCc2ccccc21 (centres undefined)	–	–	–	–	–	5.8
SMILES	SMARCA2 act	hgDAF-12 ag	DAX1 inh-1	ssDAF12 agonist	DAX1 inh-2	hcDAF12 agonist
Cc1ccc(N(C(=O)c2ccco2)C(C(=O)NC2CCCC2)c2cccnc2)cc1 (centres undefined)	–	–	–	–	–	–
COc1ccc(/C=N\Nc2ccccn2)c(OC)c1	–	11	–	–	–	–
CCc1ccc(NC(=O)c2cc(CC(C)C)on2)cc1	–	–	5.1	–	–	–
C/C(CC(=O)Nc1ccc(N(C)C)cc1)=N\NC(=O)c1ccc(F)cc1	–	–	–	–	–	–
COc1ccc(CC(=O)Nc2ccc(N3CCCC3)c(C)c2)cc1	–	–	–	–	–	–
NC(=O)c1ncc(C(F)(F)F)cc1Cl	–	–	–	–	–	–

From PubChem
